ChEMBL document CHEMBL4513141, “CO-ADD screening of NIH (USA) - Clinical Collection” (2021)
Entries with a potency or affinity are not part of this list. Square brackets hold non-standard residues; d marks the D form. Peptide text beside a SMILES is read from it. pGlu = O=C1CC[C@@H](C(=O)O)N1; Thz = O=C(O)[C@@H]1CSCN1

Experiments:
Klebsiella pneumoniae = details: Concentration 20 uM; ASSAY_TEST Inhibition of Bacterial Growth; detection method Absorption (OD600); MEDIA CAMHB; plate type 384well; NBS; CORNING #3640; time 18 hr
Candida albicans = details: 20 µM
Cryptococcus neoformans = details: Concentration 20 uM; ASSAY_TEST Inhibition of Fungal Growth; detection method Resazurin; Absorption (OD600-OD570); plate type 384well; NBS; CORNING #3640

| Compound | Inhibition (Klebsiella pneumoniae) [%] | Inhibition (Candida albicans) [%] | Inhibition (Cryptococcus neoformans) [%] |
| --- | --- | --- | --- |
| CN(C)CCC(c1ccc(Cl)cc1)c1ccccn1.O=C(O)/C=C\C(=O)O (stereo not drawn) [CHLORPHENIRAMINE MALEATE] | 2.46 | 4.73 | 0.1 |
| CC[C@]1(O)C[C@@H]2CN(CCc3c([nH]c4ccccc34)[C@@](C(=O)OC)(c3cc4c(cc3OC)N(C)[C@H]3[C@@](O)(C(N)=O)[C@H](O)[C@]5(CC)C=CCN6CC[C@]43[C@@H]65)C2)C1.O=S(=O)(O)O [VINDESINE SULFATE] | 6.96 | 3.45 | 0.45 |
| COc1ccccc1OCCNCC(O)COc1cccc2[nH]c3ccccc3c12 (stereo not drawn) [CARVEDILOL] | 14.17 | 1.69 | 1.85 |
| Cl.Nc1nc2ccc(OC(F)(F)F)cc2s1 | 11.2 | 2.98 | -9.1 |
| Cc1cc2c(s1)Nc1ccccc1N=C2N1CCN(C)CC1 [OLANZAPINE] | 5.81 | -0.3 | -5.37 |
| CN1CCN(c2nc3cc(C(F)(F)F)ccc3n3cccc23)CC1.O=C(O)/C=C\C(=O)O.O=C(O)/C=C\C(=O)O | 7.65 | 3.61 | 2.72 |
| CC(C)Oc1ccc2c(=O)c(-c3ccccc3)coc2c1 [IPRIFLAVONE] | 12.22 | 3.92 | 2.68 |
| CS(=O)(=O)OCCCCOS(C)(=O)=O [BUSULFAN] | 14.59 | 3.72 | -1.79 |
| Cc1cccc(CCN2CCC(C(=O)c3ccc(NS(C)(=O)=O)cc3)CC2)n1.Cl.Cl | 0.58 | 2.81 | -8.23 |
| COc1ccc(CC2c3cc(OC)c(OC)cc3CC[N+]2(C)CCC(=O)OCCCCCOC(=O)CC[N+]2(C)CCc3cc(OC)c(OC)cc3C2Cc2ccc(OC)c(OC)c2)cc1OC.O=S(=O)(O)c1ccccc1 (stereo not drawn) | 4.87 | 3.58 | -0.33 |
| Cc1ccc(S(=O)(=O)NC(=O)NN2CCCCCC2)cc1 [TOLAZAMIDE] | -1.58 | -0.09 | -7.48 |
| Cl.Clc1ccc2nsnc2c1NC1=NCCN1 [TIZANIDINE HYDROCHLORIDE] | 10.36 | 3.84 | -1.24 |
| COC(=O)Nc1nc2cc(C(=O)c3ccccc3)ccc2[nH]1 [MEBENDAZOLE] | 11.43 | 4.65 | 41.35 |
| O=C1Nc2ccc(Cl)cc2[C@@](C#CC2CC2)(C(F)(F)F)O1 [EFAVIRENZ] | -2.99 | 3.86 | -5.8 |
| C[C@H](N[C@@H](CCc1ccccc1)C(=O)O)C(=O)N1CCC[C@H]1C(=O)O [ENALAPRILAT ANHYDROUS] | 8.45 | 2.99 | 1.01 |
| CC(N)(Cc1ccc(O)c(O)c1)C(=O)O (stereo not drawn) [METHYLDOPA (RACEMIC)] | 2.57 | 3.32 | 7.73 |
| CNCCC=C1c2ccccc2CCc2ccccc21.Cl [NORTRIPTYLINE HYDROCHLORIDE] | 11.74 | 1.73 | -10.6 |
| OC[C@H]1O[C@@H](Oc2cc(O)cc(/C=C/c3ccc(O)cc3)c2)[C@H](O)[C@@H](O)[C@@H]1O [PICEID] | 6.92 | 3.19 | -0.2 |
| Cc1cccc(C)c1OCC(C)N.Cl (stereo not drawn) [MEXILETINE HYDROCHLORIDE] | 13.5 | 3.72 | -0.12 |
| C[C@@H](O)[C@H]1C(=O)N2C(C(=O)O)=C(S[C@@H]3CN[C@H](C(=O)N(C)C)C3)[C@H](C)[C@H]12 [MEROPENEM] | 0.03 | 3.42 | 2.76 |
| CC(C)NCC(O)COc1ccc(CC(N)=O)cc1 (stereo not drawn) [ATENOLOL] | 8.57 | 3.26 | 1.62 |
| Cl.Clc1ccccc1CN1CCc2sccc2C1 [TICLOPIDINE HYDROCHLORIDE] | -0.77 | 1.25 | -6.79 |
| COCCOC(=O)C1=C(C)NC(C)=C(C(=O)OC(C)C)C1c1cccc([N+](=O)[O-])c1 (stereo not drawn) [NIMODIPINE] | 1.9 | 5.34 | -7.18 |
| C[C@H]1O[C@@H](O[C@H]2[C@@H](O)C[C@H](O[C@H]3[C@@H](O)C[C@H](O[C@H]4CC[C@@]5(C)[C@H](CC[C@@H]6[C@@H]5C[C@@H](O)[C@]5(C)C(C7=CC(=O)OC7)CC[C@]65O)C4)O[C@@H]3C)O[C@@H]2C)C[C@H](O)[C@@H]1O (stereo partly drawn) | 10.13 | 4.95 | -6 |
| COC(=O)CCc1ccc(OCC(O)CNC(C)C)cc1.Cl (stereo not drawn) [ESMOLOL HYDROCHLORIDE] | 3.48 | 1.99 | -7.33 |
| NS(=O)(=O)c1cc2c(cc1C(F)(F)F)NCNS2(=O)=O [HYDROFLUMETHIAZIDE] | 13.59 | -0.33 | -2.31 |

| Compound | Inhibition (Klebsiella pneumoniae) [%] | Inhibition (Candida albicans) [%] | Inhibition (Cryptococcus neoformans) [%] |
| --- | --- | --- | --- |
| CNNCc1ccc(C(=O)NC(C)C)cc1.Cl [PROCARBAZINE HYDROCHLORIDE] | 8 | 2.55 | -6.46 |
| CN1CCCCC1CCN1c2ccccc2Sc2ccc([S+](C)[O-])cc21.O=S(=O)(O)c1ccccc1 (stereo not drawn) [MESORIDAZINE BESYLATE] | -1.64 | 4.29 | 2.61 |
| O=C1N=C([O-])NC1(c1ccccc1)c1ccccc1.[Na+] [PHENYTOIN SODIUM] | 7.94 | 2.49 | 1.23 |
| C[C@H]1C[C@@H]2[C@H]([C@@H](O)C[C@@]3(C)[C@H]2CC[C@]3(O)C(=O)CO)[C@@]2(C)C=CC(=O)C=C12 [METHYLPREDNISOLONE] | 20.28 | 2.95 | -7.56 |
| NCC(=O)CCC(=O)O [AMINOLEVULINIC ACID] | 13.51 | 0.21 | -6.69 |
| COc1ccccc1N1CCN(CCCNc2cc(=O)n(C)c(=O)n2C)CC1.Cl [URAPIDIL HYDROCHLORIDE] | 17.15 | 3.19 | -6.92 |
| CS(=O)(=O)O.Cc1c(O)cccc1C(=O)N[C@@H](CSc1ccccc1)[C@H](O)CN1C[C@H]2CCCC[C@H]2C[C@H]1C(=O)NC(C)(C)C [NELFINAVIR MESYLATE] | 0.71 | 0.96 | -18.17 |
| CCOc1cc(N)c(Cl)cc1C(=O)NCC1CN(Cc2ccc(F)cc2)CCO1.O=C(O)CC(O)(CC(=O)O)C(=O)O (stereo not drawn) [MOSAPRIDE CITRATE] | 16.24 | 1.57 | -5.5 |
| CCN(CC)CCNC(=O)c1ccc(N)cc1.Cl [PROCAINAMIDE HYDROCHLORIDE] | -3.79 | 0.33 | 3.84 |
| CN1CCC(=C2c3ccccc3CC(=O)c3sccc32)CC1.O=C(O)/C=C/C(=O)O [KETOTIFEN FUMARATE] | 1.04 | 3.18 | -3.16 |
| CN(C)CC[C@@H](c1ccc(Cl)cc1)c1ccccn1.O=C(O)/C=C\C(=O)O [DEXCHLORPHENIRAMINE MALEATE] | 21.61 | 2.45 | -7.42 |
| CCCc1nc2c(C)cc(-c3nc4ccccc4n3C)cc2n1Cc1ccc(-c2ccccc2C(=O)O)cc1 | 15 | 1.9 | -31 |
| CCCN[C@H]1CCc2nc(N)sc2C1 [PRAMIPEXOLE] | 5.86 | 5.21 | -0.71 |
| CCC(=O)[N-]S(=O)(=O)c1ccc(-c2c(-c3ccccc3)noc2C)cc1.[Na+] [PARECOXIB SODIUM] | 7.5 | 3.16 | -0.82 |
| C#C[C@]1(O)CC[C@H]2[C@@H]3[C@H](C)CC4=C(CCC(=O)C4)[C@H]3CC[C@@]21C [TIBOLONE] | 12.38 | 6.29 | -2.16 |
| COc1ccnc(C[S+]([O-])c2nc3cc(OC(F)F)ccc3[n-]2)c1OC.O.[Na+] (stereo not drawn) [PANTOPRAZOLE SODIUM] | 5.85 | 19.6 | -26.37 |
| Cc1[nH]cnc1CN1CCc2c(c3ccccc3n2C)C1=O.Cl [ALOSETRON HYDROCHLORIDE] | 15.86 | 2.6 | -5.48 |
| CCc1c(C)[nH]c2c1C(=O)C(CN1CCOCC1)CC2.Cl (stereo not drawn) [MOLINDONE HYDROCHLORIDE] | -0.12 | 3.99 | 6.64 |
| CCC(=O)OCC(=O)[C@@]1(OC(=O)CC)[C@@H](C)C[C@H]2[C@@H]3CCC4=CC(=O)C=C[C@]4(C)[C@@]3(Cl)[C@@H](O)C[C@@]21C [BECLOMETHASONE DIPROPIONATE] | 7.24 | 3.12 | 1.67 |
| O=C1CC[C@@H](C(=O)N2CSC[C@H]2C(=O)O)N1 [PIDOTIMOD] ([pGlu]-[Thz]-OH) | 9.73 | 0.05 | -3.45 |
| Cl.Cn1c(NCCN(CCO)CCCc2ccc([N+](=O)[O-])cc2)cc(=O)n(C)c1=O | 3.03 | 4.73 | -1.07 |
| Cl.NC12CC3CC(CC(C3)C1)C2 [AMANTADINE HYDROCHLORIDE] | 13.94 | 3.06 | -3.67 |
| CC(=O)OCC(=O)[C@@]1(O)CC[C@H]2[C@@H]3CCC4=CC(=O)CC[C@]4(C)[C@H]3[C@@H](O)C[C@@]21C [HYDROCORTISONE ACETATE] | 10.46 | 1.02 | -7.62 |
| O=C(C1CCCCC1)N1CC(=O)N2CCc3ccccc3C2C1 (stereo not drawn) [PRAZIQUANTEL] | 12.45 | 5.72 | -0.79 |
| C[C@]12CCC(=O)C=C1CC[C@@H]1[C@@H]2C(=O)C[C@@]2(C)[C@H]1CC[C@]2(O)C(=O)CO [CORTISONE] | 16.58 | 4.46 | 0.81 |
